Some test systems named below: MELK; MERTK; MET; MKK7; MKNK1; MKNK2; MLK2; MLK3; MRCKA; MST1R.
Settings in all cases: concentration: 1 μM, replicates: in singlicate; n = 1
For another assay, the system named is T1, MEK2.
T1 construct: gene MAP2K2

Another assay concerns T2, MEK3.
T2 construct: gene MAP2K3

A further assay concerns T3, MEK4.
T3 construct: gene MAP2K4

The subject of the next assay is T4, MEK5.
T4 construct: gene MAP2K5

For the next assay, the system named is T5, MEK6.
T5 construct: gene MAP2K6

Another assay has as its system T6, MINK.
T6 construct: gene MINK1

For another assay, the system named is T7, MLCK.
T7 construct: gene MYLK3

In the next assay the test system is T8, MLK1.
T8 construct: gene MAP3K9

The subject of the next assay is T9, MRCKB.
T9 construct: gene CDC42BPB

The next assay deals with T10, MST1.
T10 construct: gene STK4

Structures are written as SMILES.
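Also: KINOMEscan kinase panel screen.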

As to `COC(=O)c1c(-c2ccccc2)c2cc(OC)ccc2c(=O)n1Cc1ccccc1`, the “%Inh” value is recorded as 0% in the assay on MEK2; 0% with MEK3; 18% in the assay with MEK4; 10% in the assay on MEK5; 21% in the assay on MEK6; 0% in the assay with MELK. Besides, the “%Inh” value is 3% in the assay on MERTK; 0% with MET; 0% in the assay with MINK; 7% in the assay on MKK7; 5% in the assay on MKNK1; 0% with MKNK2. For the same compound, the “%Inh” value in the assay with MLCK worked out at 3%; in the assay on MLK1, 0%; in the assay on MLK2 it was 9%; in the assay with MLK3, 0%; with MRCKA, 0%; in the assay with MRCKB, 0%. Moreover, the “%Inh” value stood at 38% with MST1R and 15% in the assay on MST1.
Regarding `Cn1ccc2ncnc(Oc3ccc(NC(=O)Nc4ccccc4)cc3)c21`, the “%Inh” value with MEK2 came to 20%; in the assay with MEK3 it was 20%; in the assay with MEK4, 0%; in the assay on MEK5, 39%; with MEK6 it was 0%; in the assay with MELK, 16%. For the same compound, the “%Inh” value in the assay with MERTK was 0%; with MET it was 28%; with MINK, 16%; in the assay with MKK7 it was 20%; in the assay on MKNK1, 13%; with MKNK2, 43%. In addition, the “%Inh” value in the assay on MLCK is given as 0%; in the assay with MLK1 it was 0%; with MLK2, 0%; in the assay on MLK3, 19%; with MRCKA, 0%; with MRCKB, 16%. The entries for the “%Inh” value in the assay on MST1R and in the assay on MST1 were 10% and 0%, respectively.
For `Fc1cc(Cl)ccc1Nc1ccnc2cc(I)ccc12` [GW551191], the “%Inh” value in the assay on MEK2 was 0%; with MEK3, 0%; in the assay on MEK4, 46%; with MEK5 it was 75%; in the assay with MEK6, 0%; in the assay with MELK, 16%. In addition, the “%Inh” value is given as 30% with MERTK; 8% in the assay with MET; 51% with MINK; 0% in the assay with MKK7; 0% with MKNK1; 18% in the assay with MKNK2. Moreover, the “%Inh” value came to 2% in the assay with MLCK; 0% in the assay with MLK1; 0% in the assay with MLK2; 0% in the assay on MLK3; 16% with MRCKA; 0% in the assay on MRCKB. Besides, the “%Inh” value turned out to be 82% in the assay on MST1R and 0% with MST1.
Regarding `COc1ccccc1CNC(=O)c1cc(C(=O)c2ccccc2C)c[nH]1` [GSK364507], the “%Inh” value with MEK2 is given as 0%; with MEK3 it was 0%; in the assay on MEK4, 41%; in the assay on MEK5, 36%; in the assay with MEK6 it was 0%; in the assay on MELK, 0%. The “%Inh” value with MERTK is recorded as 0%; in the assay on MET it was 0%; in the assay with MINK it was 0%; in the assay on MKK7, 0%; in the assay on MKNK1 it was 5%; in the assay on MKNK2 it was 2%. The “%Inh” value is 9% in the assay on MLCK; 0% in the assay on MLK1; 0% with MLK2; 0% with MLK3; 40% in the assay with MRCKA; 0% in the assay with MRCKB. Moreover, the entries for the “%Inh” value in the assay on MST1R and with MST1 were 36% and 0%, respectively.
Turning to `Fc1cc(Cl)ccc1Nc1ccnc2cc(-c3ccc(CN4CCCCC4)o3)ccc12` [GW560116], the “%Inh” value in the assay on MEK2 turned out to be 100%; in the assay on MEK3, 0%; in the assay with MEK4 it was 32%; with MEK5, 83%; in the assay with MEK6, 2%; in the assay on MELK, 9%. In addition, the “%Inh” value is reported as 0% with MERTK; 0% in the assay with MET; 19% in the assay on MINK; 0% with MKK7; 0% in the assay with MKNK1; 11% in the assay on MKNK2. Also, the “%Inh” value in the assay with MLCK amounted to 0%; in the assay with MLK1 it was 0%; in the assay on MLK2 it was 0%; in the assay with MLK3 it was 0%; in the assay with MRCKA, 6%; in the assay on MRCKB, 3%. Besides, the “%Inh” value worked out at 16% in the assay on MST1R and 0% with MST1.
For `CN(C)CCN(C)C(=O)c1cc(-c2ccncc2)c(-c2ccc(Cl)c(O)c2)o1.Cl.Cl` [SB-710397], the “%Inh” value in the assay on MEK2 came out at 0%; in the assay on MEK3 it was 0%; in the assay with MEK4, 0%; with MEK5, 48%; in the assay on MEK6, 0%; in the assay on MELK, 9%. Also, the “%Inh” value in the assay with MERTK was 24%; with MET, 0%; in the assay with MINK, 46%; in the assay on MKK7, 14%; in the assay on MKNK1, 2%; in the assay on MKNK2, 1%. Besides, the “%Inh” value came out at 12% in the assay on MLCK; 0% in the assay on MLK1; 0% with MLK2; 0% in the assay with MLK3; 17% in the assay on MRCKA; 2% in the assay on MRCKB. For the same compound, the “%Inh” value with MST1R worked out at 42%; in the assay with MST1, 0%.
On to `COc1ccc(CNC(=O)NC2CCN(c3ccnc(Nc4cc(OC)c(OC)c(OC)c4)n3)C2)cc1` (stereo not drawn) [GSK1379748], for which the “%Inh” value in the assay with MEK2 was determined as 0%; in the assay on MEK3 it was 0%; in the assay on MEK4, 6%; in the assay with MEK5, 98.4%; in the assay with MEK6 it was 0%; in the assay on MELK, 0%. In addition, the “%Inh” value with MERTK was determined as 36%; with MET it was 9%; in the assay on MINK it was 0%; with MKK7, 0%; with MKNK1, 8%; in the assay with MKNK2, 30%. The “%Inh” value stood at 0% in the assay on MLCK; 0% in the assay with MLK1; 21% in the assay with MLK2; 23% in the assay with MLK3; 34% with MRCKA; 0% in the assay with MRCKB. The “%Inh” value worked out at 29% in the assay on MST1R and 0% with MST1.
With `Cc1cc(NCC(c2ccccc2)c2ccccc2)nc(NCc2ccc(C(F)(F)F)cc2)n1` [GW497681], the “%Inh” value in the assay with MEK2 is reported as 0%; in the assay with MEK3, 0%; with MEK4, 10%; with MEK5 it was 1%; in the assay with MEK6, 0%; in the assay with MELK, 0%. Also, the “%Inh” value in the assay on MERTK is given as 7%; in the assay with MET, 13%; with MINK, 0%; with MKK7, 0%; with MKNK1, 0%; in the assay on MKNK2 it was 0%. Also, the “%Inh” value with MLCK came out at 3%; with MLK1, 0%; with MLK2 it was 0%; with MLK3 it was 0%; in the assay on MRCKA, 3%; in the assay on MRCKB, 0%. The “%Inh” value is recorded as 10% in the assay on MST1R and 0% with MST1.
On to `Cc1cccc(-c2nc(-c3ccc(S(C)(=O)=O)cc3)sc2-c2ccnc(NCCc3ccccc3)c2)c1`, for which the “%Inh” value in the assay with MEK2 is reported as 7%; in the assay on MEK3, 0%; in the assay on MEK4, 25%; with MEK5, 0%; in the assay on MEK6, 8%; in the assay with MELK, 0%. Further, the “%Inh” value in the assay with MERTK worked out at 0%; in the assay with MET, 0%; in the assay on MINK, 0%; with MKK7, 0%; in the assay with MKNK1, 3%; with MKNK2 it was 0%. Also, the “%Inh” value in the assay with MLCK came to 0%; in the assay with MLK1, 0%; in the assay with MLK2 it was 2%; in the assay on MLK3, 0%; in the assay on MRCKA it was 6%; in the assay on MRCKB, 0%. Also, the “%Inh” value in the assay with MST1R is reported as 28%; in the assay with MST1 it was 0%.

These data come from article PMC5540273 (PLoS ONE, 2017).
